# Compound activity deposited in PubChem BioAssay by National Center for Advancing Translational Sciences (NCATS).
# Rows were chosen to be rich in hits. Some 9.2% of all compounds tested hit in one or more screens of this group.
# ELG1 genotoxic: qHTS screen for small molecules that induce genotoxicity in human embryonic kidney (HEK293T) cells expressing luciferase-tagged ELG1 | actives 1.3% (n = 330,000) | HEK293T ELG1-luciferase reporter, luminescence, 16 h | Potency, µM (titrated, usually from 46 µM), inactives show at the top dose activity change, positive = activation, usual class: activators | AID 504466, 2011; also: % of control where 0% means no effect; nearly all actives have a fitted effect of over 60% in size
#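 Screening used a luciferase reporter fused to human ELG1 in HEK293T cells. Luminescence was read on a CCD plate imager after 16 hr exposure and 30 min ONE-Glo incubation.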
# NPC1 promoter act: qHTS Assay for NPC1 Promoter Activators; actives 2.4% (n = 320,000); AID 485313, 2010; Huh7 NPC1 promoter luciferase reporter, 24 h; Potency, µM (highest dose often 9.22 µM), for inactives: at the top dose activation, actives largely listed as activators; also: % of control where 0% means no effect; nearly all actives have a fitted effect of over 60% in size
#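 Stably transfected Huh7 (NPC1 promoter→luciferase), 1500 cells/well in Opti-MEM + 10% FBS, 2 h settle, then compound 24 h at 37 °C. Luminescence after 10 min with Amplite reagent.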
# Rab9 promoter act: qHTS Assay for Rab9 Promoter Activators | Huh7 Rab9 promoter-luciferase reporter, luminescence, 24 h | Potency, µM (series often up to 9.22 µM), for inactives: at the highest dose activation, negative = inhibition, most hits filed as activators | actives 2.8% (n = 320,000); also: % of control where 0% means no effect; nearly all actives have a fitted effect of over 60% in size
#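 Cell-based reporter: Huh7 stable for Rab9 promoter-driven luciferase, plated in reduced-serum medium with 10% FBS at 1500 cells/well, compound-treated 24 h at 37 °C, luminescence read after 10 min reagent.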
# FLuc counter: qHTS profiling assay for firefly luciferase inhibitor/activator using purifed enzyme and Km concentrations of substrates (counterscreen for miR-21 project); Luciferin 4-monooxygenase (Photinus pyralis), P08659; purified FLuc, Km substrates, luminescence inhibition; Potency, µM (series often up to 57.5 µM), without a hit: at the highest dose activity change, negative = inhibition, hits mostly inhibitors; actives 6.9% (n = 360,000);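 also: plate controls were vehicle for no effect and reference inhibitor for full effect; nearly all actives have a fitted effect of over 55% in size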
#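 Biochemical qHTS of compounds, final roughly 60 µM downward over six points, against 10 nM purified firefly luciferase using Km concentrations of substrates (10 uM D-luciferin, 10 uM ATP) in Tris acetate pH 7.5 buffer; luminescence output.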
# ELG1 DNA repair: qHTS screen for small molecules that inhibit ELG1-dependent DNA repair in human embryonic kidney (HEK293T) cells expressing luciferase-tagged ELG1 | HEK293T ELG1-luciferase reporter, luminescence, 16 h; DNA damage induced by 5-fluorouridine | Potency, µM (highest dose often 46.1 µM), without a hit: at the top dose activity change, negative = inhibition, hits mostly inhibitors | actives 2.3% (n = 330,000); also: % is scaled to controls: 0 for no effect and ±100 for the full control effect; nearly all actives have a fitted effect of over 55% in size
#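 Quantitative HTS, concentration-response format. 2,000 cells/well co-treated with 5-fluorouridine and compound, 16 hr in 5% CO2 at 37 °C; ONE-Glo luminescence read after 30 min.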
# SMN2 splice up: qHTS Assay for Enhancers of SMN2 Splice Variant Expression; HEK293 SMN2-luciferase splicing reporter, luminescence, 30-36 h; AID 1458, 2008; Potency, µM (doses to about 46.1 µM), without a hit: at the highest dose activity change, positive = activation, hits mostly activators; actives 2.8% (n = 210,000); also: % of control where 0% means no effect; nearly all actives have a fitted effect of over 55% in size
#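 qHTS luciferase splicing reporter: luminescence rises when SMN2 exon 7 is included in transfected HEK293 cells. Compound exposure lasted 30-36 h at 37C, with 4.5 mM final sodium butyrate as control, followed by a ONE-Glo read.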
# ELG1 FLuc counter: qHTS screen for small molecules that inhibit ELG1-dependent DNA repair: Hit Confirmation in Cell-Based Luciferin Assay; cell-free firefly luciferase luminescence counter-screen, ViewLux; Potency, µM (titrated, usually from 46.1 µM), for the others: at the top dose activity change, negative = inhibition, actives largely listed as inhibitors; shares compounds with ELG1 DNA repair; actives 3% (n = 350); also: % is scaled to controls: 0 for no effect and ±100 for the full control effect
# ELG1 Luc conf: HTS assay for small molecules that inhibit ELG1-dependent DNA repair in human embryonic kidney (HEK293T) cells expressing luciferase-tagged ELG1: Hit Confirmation; shares compounds with ELG1 DNA repair; HEK293T ELG1-luciferase levels, luminescence; cells co-treated with 5-fluorouridine; Potency, µM (top dose mostly 46.1 µM), for the others: at the top dose activity change, negative = inhibition, most hits filed as inhibitors; actives 68% (n = 670); also: % is scaled to controls: 0 for no effect and ±100 for the full control effect; nearly all actives have a fitted effect of over 55% in size
# Target sequence (Q96QE3 whole entry, looked up): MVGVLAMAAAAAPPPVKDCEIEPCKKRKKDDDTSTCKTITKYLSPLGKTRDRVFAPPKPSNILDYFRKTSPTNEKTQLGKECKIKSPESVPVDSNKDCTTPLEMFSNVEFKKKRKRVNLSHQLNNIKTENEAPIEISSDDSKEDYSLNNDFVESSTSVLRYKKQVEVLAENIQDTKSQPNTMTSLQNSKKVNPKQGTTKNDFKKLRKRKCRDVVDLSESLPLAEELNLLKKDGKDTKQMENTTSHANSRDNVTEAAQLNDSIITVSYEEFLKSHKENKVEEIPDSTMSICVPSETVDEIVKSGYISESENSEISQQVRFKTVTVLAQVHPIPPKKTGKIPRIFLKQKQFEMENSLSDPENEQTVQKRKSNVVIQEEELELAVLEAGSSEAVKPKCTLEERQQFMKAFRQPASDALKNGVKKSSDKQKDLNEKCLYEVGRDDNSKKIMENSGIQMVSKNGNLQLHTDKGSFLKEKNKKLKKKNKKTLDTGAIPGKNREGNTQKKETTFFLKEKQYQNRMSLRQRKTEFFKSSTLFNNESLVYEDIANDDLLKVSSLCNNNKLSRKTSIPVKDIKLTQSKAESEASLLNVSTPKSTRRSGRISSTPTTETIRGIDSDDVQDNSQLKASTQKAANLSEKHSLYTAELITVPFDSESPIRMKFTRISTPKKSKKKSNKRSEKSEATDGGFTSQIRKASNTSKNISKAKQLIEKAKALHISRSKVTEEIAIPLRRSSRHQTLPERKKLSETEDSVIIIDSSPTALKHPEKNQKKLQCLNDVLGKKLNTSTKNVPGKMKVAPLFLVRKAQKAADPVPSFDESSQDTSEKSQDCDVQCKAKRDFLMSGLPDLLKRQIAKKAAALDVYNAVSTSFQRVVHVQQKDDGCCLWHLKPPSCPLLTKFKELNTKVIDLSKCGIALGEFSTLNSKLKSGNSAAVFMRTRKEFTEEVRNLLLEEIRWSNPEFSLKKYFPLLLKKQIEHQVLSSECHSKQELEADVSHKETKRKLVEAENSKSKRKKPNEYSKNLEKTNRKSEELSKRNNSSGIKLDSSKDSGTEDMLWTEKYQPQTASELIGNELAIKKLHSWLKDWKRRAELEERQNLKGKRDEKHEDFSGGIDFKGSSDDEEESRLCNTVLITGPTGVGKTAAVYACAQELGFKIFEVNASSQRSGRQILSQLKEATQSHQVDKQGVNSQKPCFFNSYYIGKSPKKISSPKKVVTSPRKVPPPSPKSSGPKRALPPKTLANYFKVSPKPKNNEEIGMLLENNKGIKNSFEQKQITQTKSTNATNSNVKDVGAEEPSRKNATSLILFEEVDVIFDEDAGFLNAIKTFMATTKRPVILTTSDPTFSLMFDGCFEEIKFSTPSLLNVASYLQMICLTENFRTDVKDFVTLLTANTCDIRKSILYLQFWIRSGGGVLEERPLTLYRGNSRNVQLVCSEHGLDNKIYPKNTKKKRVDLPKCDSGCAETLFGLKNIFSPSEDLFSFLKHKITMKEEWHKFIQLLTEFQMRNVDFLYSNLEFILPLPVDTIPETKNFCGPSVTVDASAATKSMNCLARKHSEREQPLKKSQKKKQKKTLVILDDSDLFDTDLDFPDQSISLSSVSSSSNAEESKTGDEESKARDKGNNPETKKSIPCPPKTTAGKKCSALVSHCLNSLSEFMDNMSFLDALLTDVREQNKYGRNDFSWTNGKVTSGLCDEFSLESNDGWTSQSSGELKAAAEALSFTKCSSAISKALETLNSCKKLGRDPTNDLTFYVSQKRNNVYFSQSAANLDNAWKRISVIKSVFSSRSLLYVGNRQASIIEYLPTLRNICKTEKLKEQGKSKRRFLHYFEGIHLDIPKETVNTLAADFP
# ELG1 MMS Luc: confirmation of human ELG1 repair inhibitors, MMS stimulated; shares compounds with ELG1 DNA repair; HEK293T luciferase-tagged ELG1 level, MMS stimulated; Potency, µM (titrated, usually from 46.1 µM), for the others: at the highest dose activity change, negative = inhibition, hits mostly inhibitors; AID 624249; actives 53% (n = 670); also: % is scaled to controls: 0 for no effect and ±100 for the full control effect; nearly all actives have a fitted effect of over 60% in size
# ELG1 5FU viab: qHTS screen for small molecules that inhibit ELG1-dependent DNA repair: Hit Confirmation with 5FU Viability. shares compounds with ELG1 DNA repair. AID 624250, 2012. cell viability with 5-FU, ELG1-dependent repair. Potency, µM (doses to about 46.1 µM), without a hit: top-dose activity change, negative = viability loss, actives largely listed as cytotoxic. 670 tested, under 10 active;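 also: ELG1-luc HEK293T cells cotreated with 5-fluorouridine at 10 µM final; viability measured 16 h after compound addition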
# ELG1 MMS cell: qHTS screen for small molecules that inhibit ELG1-dependent DNA repair: Hit Confirmation with MMS Viability | Potency, µM (series often up to 46.1 µM), for the others: top-dose activity change, negative = viability loss, actives largely listed as cytotoxic | actives 33% (n = 670) | shares compounds with ELG1 DNA repair | Cell viability with MMS, ELG1-dependent DNA repair;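 also: ELG1-luc HEK293T cells co-treated with 10 µM MMS; viability read 16 h after compound addition; % is scaled to controls: 0 for no effect and ±100 for the full control effect; nearly all actives have a fitted effect of over 60% in size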
# ELG1 unstim viab: qHTS screen for small molecules that inhibit ELG1-dependent DNA repair: Hit Confirmation with Unstimulated Viability Assay; AID 624252, 2012; shares compounds with ELG1 DNA repair; Potency, µM (top dose mostly 45.9 µM), without a hit: at the highest dose activity change, negative = loss of viability, hits mostly cytotoxic; cell viability counter-screen, unstimulated, luminescence; actives 8% (n = 900);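 also: compound exposure lasted 16 hours before reading; % is scaled to controls: 0 for no effect and ±100 for the full control effect; nearly all actives have a fitted effect of over 55% in size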
# FLuc biochem: qHTS screen for small molecules that inhibit ELG1-dependent DNA repair: Hit Confirmation in Biochemical Luciferin Assay. shares compounds with ELG1 DNA repair. purified firefly luciferase, luminescence counter-screen. Potency, µM (highest dose often 57.5 µM), inactives show top-dose activity, negative = inhibition, most hits filed as inhibitors. actives 10% (n = 350); also: % is scaled to controls: 0 for no effect and ±100 for the full control effect
# The depositor's hits bear a star; u = inconclusive; x = not tested or not shown; [ ] = another dose, or the depositor's remark. Calls follow the shape of the dose curve; as a rule, active = well fitted curve in the direction sought with a large enough effect; inconclusive = small, poorly fitted or top-dose-only effect, or another doubt; inactive = no such curve, though single readings can be large; an effect the other way counts as inactive or inconclusive. Potency is read from the fitted curve at half-maximal effect.
SMILES,ELG1 genotoxic,NPC1 promoter act,Rab9 promoter act,FLuc counter,ELG1 DNA repair,SMN2 splice up,ELG1 FLuc counter,ELG1 Luc conf,ELG1 MMS Luc,ELG1 5FU viab,ELG1 MMS cell,ELG1 unstim viab,FLuc biochem
COc1cccc(-c2nc(CS(=O)(=O)CC(=O)NCCc3ccccc3)c(C)o2)c1,-4.0%,3.2%,-3.3%,-1.1%,4.61µM*,x,x,u,-4.3%,u,-0.7%,-8.7%,x
COc1ccc(-n2cc(CNCCc3ncc(C)[nH]3)c(-c3ccccc3Cl)n2)cc1,0.1%,-3.8%,-4.1%,2.5%,u,x,x,x,x,x,x,x,x
O=C(CSc1nnc(COc2ccc(Cl)cc2)o1)N1CCCCC1,0.5%,3.7%,-5.6%,-1.6%,-1.7%,x,x,x,x,x,x,x,x
COc1cccc(CC(NC(C)=O)C(=O)NC2CCN(c3nc(C)cc(C)c3C#N)CC2)c1OC (stereo not given),-8.9%,-1.3%,-6.7%,-2.3%,2.82µM*,-20.8%,x,7.91µM*,2.3%,u,2.5%,-4.4%,x
N#C/C(=C(/O)c1ccc([N+](=O)[O-])s1)c1nc2ccccc2[nH]1,-9.1%,-23.5%,-36.8%,-16.7%,2.06µM*,x,x,u,0.791µM*,-10.5%,0.888µM*,u,x
COc1ccc(S(=O)(=O)N2CCOCC2)cc1NC(=O)c1cccc2c(=O)c(C)c(-c3ccccc3)oc12,-5.5%,-5.0%,-2.3%,-0.7%,4.11µM*,x,x,4.45µM*,-3.0%,13.1%,6.0%,-18.5%,x
O=[N+]([O-])c1cc2c(c(CSc3nnc(Nc4ccccc4)s3)c1)OCOC2,1.6%,-0.2%,-10.9%,0.8%,4.61µM*,-10.1%,x,u,0.996µM*,0.1%,0.791µM*,u,x
O=C(Nc1ccc(F)cc1)C1CCC(CNc2c(N3CCCCC3)c(=O)c2=O)CC1 (stereo not given),-3.0%,-1.7%,-0.3%,5.1%,0.1%,x,73.1%,u,6.5%,5.0%,-4.1%,-11.5%,-9.6%
COc1ccc(N2CCN(C(=O)C3CCCN(c4ncnc5c4nc4n5CCCCC4)C3)CC2)cc1 (stereo not given),-11.9%,-7.0%,0.2%,1.3%,3.66µM*,x,56.3%,9.97µM*,u,u,-7.3%,u,-3.6%
O=C(O)Cc1sc(Nc2ccc(C(=O)O)cc2)nc1-c1ccccc1,x,x,x,u,x,13.4%,x,x,x,x,x,x,x
CC(C)(O)C(=O)O,x,x,x,x,x,-8.6%,x,x,x,x,x,x,x
CC1(C(=O)Oc2ccccc2)Cc2ccccc2C(=O)O1 (stereo not given),-0.4%,1.0%,-6.3%,-3.4%,-3.3%,4.5%,x,x,x,x,x,x,x
Cc1ccc(S(=O)(=O)Nc2cccc3c2O[C@H](CN(C)Cc2ccccc2)[C@@H](C)CN([C@H](C)CO)C3=O)cc1,0.8%,x,x,x,u,x,x,x,x,x,x,x,x
COc1ccc(C)cc1NC(=O)c1sc2nc(-c3ccc(F)cc3)cn2c1C,x,x,x,2.6%,x,x,x,x,x,x,x,x,x
CCOC(=O)Cn1c(=NC(=O)C(C)C)sc2c(C)cc(C)cc21,-5.8%,7.1%,-0.7%,u,3.26µM*,x,x,14.1µM*,-3.0%,8.3%,u,u,x
CCCN1CCN(C(=O)C2CCN(c3ncnc4c3nc3n4CCCCC3)CC2)CC1,-0.5%,-1.9%,-3.2%,4.5%,-8.4%,x,64.9%,-28.3%,u,-8.0%,u,-15.7%,-1.8%
CCOc1ccc(NC(=O)c2cc3c(s2)-c2ccccc2OC3)cc1,x,x,x,3.0%,x,-27.5%,x,x,x,x,x,x,x
COc1ccc(CCNC(=O)c2c(C)oc3ncn(CC(C)C)c(=O)c23)cc1OC,x,x,x,-7.0%,x,x,x,x,x,x,x,x,x
O=NN(CCc1ccncc1)c1ccc(OCc2ccccc2)cc1,3.0%,-31.4%,-23.8%,-4.4%,0.82µM*,-50.4%,6.2%,u,2.81µM*,-2.2%,3.54µM*,-9.5%,-7.0%
Cc1ccc(N2CN=c3s/c(=C\c4cccnc4)c(=O)n3C2)cc1,-10.4%,19.1%,9.6%,-13.1%,2.31µM*,1.2%,-13.3%,u,u,1.3%,1.2%,u,-18.8%
